HT1080 IDH1KD tx: qHTS for induction of synthetic lethality in tumor cells producing 2HG: qHTS for the HT-1080-IDH1KD cell line. Potency, µM (doses to about 46.1 µM), without a hit: at the highest dose activity, negative = toxicity, usual class: cytotoxic. AID 686971, 2013. hit rate 2% among 360,000. HT-1080 IDH1 knockdown viability, ATP luminescence, 48 h;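 further: 0% = DMSO wells and -100% = cell-free medium wells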
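IDH1KD HT-1080 cells, 750/well, RPMI + 5% FBS; compound pinned after 2 h settling; 48 h, 37 °C; CellTiter-Glo luminescence; % activity normalised to DMSO and no-cell wells; curves fitted, classed by r2 and efficacy.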
KB-V1 cytotox: qHTS assay for MDR1-selective chemotherapeutics: Primary screen using the drug-selected MDR subline cells KB-V1; KB-V1 MDR cells viability, CellTiter-Glo, 72 h; hit rate 3.4% among 400,000; Potency, µM (doses to about 46.1 µM), actives largely listed as cytotoxic; further: nearly all actives have a fitted effect of over 60% in size
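Cells of the MDR subline KB-V1 are plated, dosed with compound at multiple concentrations, and incubated 72 h at 37 degrees C; CellTiter-Glo is then added and luminescence read after 10 min.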
HT1080-NT tox: qHTS for induction of synthetic lethality in tumor cells producing 2HG: qHTS for the HT-1080-NT fibrosarcoma cell line. HT-1080-NT fibrosarcoma viability, CellTiter-Glo ATP luminescence, 48 h. Potency, µM (titrated, usually from 46.1 µM), without a hit: top-dose activity, negative = less viability, hits mostly cytotoxic. hit rate 1.6% among 360,000;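 further: NT is the 2HG producing partner of a matched IDH1 knockdown line; 0% = DMSO-treated cells and -100% = media-only wells without cells; nearly all actives have a fitted effect of over 55% in size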
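HT-1080-NT; 750 cells/well; 5% FBS RPMI; 48 h compound, 37 degrees C; CellTiter-Glo luminescence; curve fitting and curve-class assignment.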
KB-3-1 tox: qHTS assay for MDR1-selective chemotherapeutics: Primary screen using the parental adenocarcinoma cell KB-3-1; Potency, µM (highest dose often 46.1 µM), most hits filed as cytotoxic; KB-3-1 viability, CellTiter-Glo ATP luminescence, 72 h; hit rate 1.4% among 400,000; further: nearly all actives have a fitted effect of over 60% in size
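Cytotoxicity in the drug-sensitive parental line KB-3-1 was scored as loss of CellTiter-Glo luminescence following 72 h incubation with compound. Values come from curve fitting of normalized concentration-response data.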
An asterisk follows results filed as active; i = inactive; u = inconclusive; x = no result given. Shown are actives, neighbours in structure and some others; about 5.7% of the full set was active somewhere. The call rests on the fitted dose curve; in most records, active means well fitted curve in the direction sought with a large enough effect; inconclusive means small, poorly fitted or top-dose-only effect, or another doubt; inactive means no such curve, though single readings can be large; an effect the other way counts as inactive or inconclusive. Unless noted, on the % scale 0 is the no-effect control and ±100 the full control effect; potency means the concentration at half of the fitted maximal effect.

SMILES	HT1080 IDH1KD tx	KB-V1 cytotox	HT1080-NT tox	KB-3-1 tox
O=C(Nc1ccc(C(F)(F)F)cc1)N1CCN(c2ccnc3cc(Cl)ccc23)CC1	29µM*	u	u	i
Cc1onc(-c2ccccc2)c1C(=O)NC(=S)Nc1sc2c(c1C#N)CCCC2	13%	i	8%	i
CC(=O)NC(Cc1cccc(F)c1)C(=O)NC1CCN(c2ncccc2[N+](=O)[O-])CC1 (stereo unspecified)	-1%	i	2%	i
O=C(CS(=O)(=O)c1cccc2nsnc12)Nc1ccc(F)cc1	x	i	x	i
Cc1c(N=Cc2cc(Br)cc(Br)c2O)cccc1C(=O)O	u	u	13µM*	u
Cc1ccc(C(=O)N/C(=C\c2ccc(-c3cccc([N+](=O)[O-])c3)o2)C(=O)NCCCN2CCOCC2)cc1	u	u	18µM*	u
Cc1cc(C(=O)CSc2nnc(-c3ccncc3)n2-c2ccccc2)c(C)n1C	-3%	i	0%	i
N#CC(c1ccc(Cl)cc1)c1ccc2c(C(F)(F)F)cc(C(F)(F)F)nc2n1 (stereo unspecified)	15µM*	u	10µM*	u
CCOC(=O)c1cccc(NC(=O)C2(S(=O)(=O)c3ccc(Cl)cc3)CC2)c1	-7%	i	-5%	i
CCCN1CCC(=O)N(CCC#N)CC1	x	i	x	i
COc1ccc(C(=O)O/N=C/c2c(C(F)(F)F)nn(C)c2SCc2ccccc2Cl)cc1	-25%	u	-18%	7.3µM*
Cc1ccc(S(=O)(=O)NCCc2nnc3ccc(SCC(=O)Nc4ccc(OC(F)(F)F)cc4)nn23)cc1	x	i	x	i
CN1CCN(c2ccc([N+](=O)[O-])cc2C(=O)N2CCCCC2)CC1	0%	i	-4%	i
CCN(CC)c1ccc(N=C2C(=O)Nc3ccccc32)cc1	21µM*	i	u	u
CCCCN(CC)CCNC(=O)c1ccc2c(Cl)c3c(nc2c1)CCC3	23µM*	i	21µM*	i
CC1CC1C(=O)Nc1nc(-c2ccc(Cl)s2)cs1 (stereo unspecified)	-20%	13µM*	-24%	u
Cc1ccccc1OCc1n(CC(=O)OC2CC(C)CCC2C(C)C)c2ccccc2[n+]1C (stereo unspecified)	7.3µM*	i	16µM*	u
COc1ccc(-c2cc3cc4c(cc3cn2)OCO4)cc1	11%	i	13%	i
CCc1nn(CC(=O)Nc2c(C)cc(C)cc2C)c(=O)c2cc3sccc3n12	x	i	x	i
COC(=O)c1cc2oc3ccccc3c2n1CC(=O)Nc1cc(OC)cc(OC)c1	x	i	x	i
Cc1ccc(-n2ncc(C(=O)NCc3ccco3)c2C2CCN(C(=O)OC(C)(C)C)CC2)c(C)c1	x	i	x	i
CCN(CC)C(=O)CSc1nc(C)cc(C)c1C#N	16%	i	21%	i
CCOc1ccc(-c2cc(NC(=O)c3ccccc3)c(C(=O)OC)s2)cc1	x	i	x	i
Cc1cccc(N2CCN(C(=O)CCCSc3nc4ccccc4[nH]3)CC2)c1C	u	5.8µM*	u	i
Cc1nnc(N2CCN(c3ccc(Cl)cc3)CC2)c2c1nnn2Cc1ccc(F)cc1	x	i	x	i
SMILES	HT1080 IDH1KD tx	KB-V1 cytotox	HT1080-NT tox	KB-3-1 tox
COc1ccc(C)cc1C1=CC(=O)C[C@H](c2ccc(F)cc2)C1	-27%	i	u	i
Cc1cc(C)c2c(n1)SCCN2C(=O)Nc1ccc(C(=O)Nc2cc(Cl)ccc2C)cc1	x	i	x	u
CC1CN(CC(O)COC(c2ccccc2)c2ccccc2)CC(C)O1 (stereo unspecified)	10%	21µM*	-2%	i
C/C(=N\Nc1cc(-c2ccccc2)nc(-c2ccccc2)n1)c1ccc(O)c(C)c1	23µM*	u	u	i
Nc1nc(-c2ccccc2)c(N=Nc2cccc3ccccc23)s1	21µM*	u	u	u
O=c1c2ccccc2nnn1CSc1nc2ccccc2[nH]1	-14%	i	4%	i
COc1ccccc1-c1nnc2n(CCc3ccccc3)c(=O)c3ccccc3n12	x	i	x	i
CN(C)c1ccc(NC(=O)/C=C/c2c(Cl)cccc2Cl)cc1	u	13µM*	u	u
COc1ccc(Cl)cc1NC(=O)CN1c2ccccc2CC1C (stereo unspecified)	u	15µM*	u	u
CN(C)c1ccc(/C=C2\CCC/C(=C\c3ccccc3)C2=O)cc1	12%	18µM*	12%	i
CC(O)(c1cccc(F)c1)c1nc(-c2cccc(C(F)(F)F)c2)cs1 (stereo unspecified)	u	i	21µM*	i
Cc1csc(NC(=O)Cc2nn(C)c(=O)c3ccccc23)n1	-11%	16µM*	-8%	u
Cc1ccc(C)c(NC(=O)CN(C)S(=O)(=O)c2cccc3nsnc23)c1	x	i	x	i
O=C(CSc1nnc(Cn2nnc(-c3ccccc3)n2)n1-c1ccccc1)Nc1ccc(F)cc1	7%	i	7%	i
Cc1sc(NC(=O)c2ccco2)c(CN2CCN(c3ccccn3)CC2)c1C	-22%	u	-4%	21µM*
C=CC[n+]1c(/C=C2\C=Cc3cc(C)ccc3N2CC)ccc2ccccc21	13µM*	u	u	u
COc1ccc(S(=O)(=O)N2CCOC2CNC(=O)C(=O)NCCc2ccc(OC)c(OC)c2)cc1 (stereo unspecified)	-10%	18µM*	-2%	u
CCOC(=O)C1CCCN(c2nc3c(S(=O)(=O)c4ccc(Br)cc4)nnn3c3ccsc23)C1 (stereo unspecified)	x	u	x	i
CN(Cc1ccccc1)C(=O)c1ccc(Nc2nc(C(N)Cc3ccccc3)cs2)nc1 (stereo unspecified)	21µM*	i	u	i
CC(C)[C@H](NC(=O)c1ccc(C(C)(C)C)cc1)C(=O)N1CCN(Cc2ccc3c(c2)OCO3)CC1	18µM*	u	u	u
CN1C(=O)C(O)(C2COC(C)(C)CC2=O)c2cc(Br)ccc21 (stereo unspecified)	u	u	u	21µM*
O=C(COc1ccccc1)NC(=S)Nc1ccc2c3c(cccc13)CC2	u	i	-22%	i
OC[C@H]1O[C@@H](c2nc(-c3cccc4ccccc34)no2)[C@H](O)[C@@H]1O	-16%	i	u	i
COc1ccc(OC)c(NC(=O)c2ccccc2SC)c1	7%	18µM*	24%	i
O=C(NCc1ccco1)c1ccc2c(c1)N(Cc1ccc(Cl)cc1)C(=O)c1ccccc1S2(=O)=O	x	i	x	i
COc1cccc(-c2nn(-c3ccc(C)cc3)cc2C(=O)N(C)CC(=O)Nc2cccc(F)c2)c1	u	i	-24%	u

Assay outcomes from PubChem BioAssay.
